Assay results as given in ChEMBL document CHEMBL1961873, “Compounds: GSK PKIS; Assays: Nanosyn kinase panel” (2012).

Columns and labels:
[1] = target: Casein kinase I isoform gamma-2 (Homo sapiens) (UniProt P78368); details: at 1 µM
[2] = target: Casein kinase I isoform gamma-3 (Homo sapiens) (UniProt Q9Y6M4); details: at 0.1 µM
[3] = target: Casein kinase I isoform gamma-3 (Homo sapiens) (UniProt Q9Y6M4); details: at 1 µM
[4] = target: Cyclin-dependent kinase 1 (Homo sapiens) (UniProt P06493); details: at 0.1 µM
Chain of Cyclin-dependent kinase 1 (Homo sapiens) (P06493 whole entry, looked up): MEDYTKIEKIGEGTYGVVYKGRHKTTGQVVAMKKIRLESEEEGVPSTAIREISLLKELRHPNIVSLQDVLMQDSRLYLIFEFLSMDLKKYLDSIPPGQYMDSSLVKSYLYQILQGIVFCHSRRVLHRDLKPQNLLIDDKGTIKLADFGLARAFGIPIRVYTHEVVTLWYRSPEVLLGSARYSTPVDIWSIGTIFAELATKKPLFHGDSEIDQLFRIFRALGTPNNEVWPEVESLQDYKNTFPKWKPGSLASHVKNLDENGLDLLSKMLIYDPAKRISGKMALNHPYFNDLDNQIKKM

[5] = target: Cyclin-dependent kinase 1 (Homo sapiens) (UniProt P06493); details: at 1 µM
[6] = target: Cyclin-dependent kinase 2 (Homo sapiens) (UniProt P24941); details: at 0.1 µM
[7] = target: Cyclin-dependent kinase 2 (Homo sapiens) (UniProt P24941); details: at 1 µM
[8] = target: Cyclin-dependent kinase 2 (Homo sapiens) (UniProt P24941); details: at 0.1 µM; remark: listed apart in the source
[9] = target: Cyclin-dependent kinase 2 (Homo sapiens) (UniProt P24941); details: at 1 µM; remark: listed apart in the source
[10] = target: T1, CDK3/Cyclin E (Homo sapiens) (UniProt P24864+Q00526); details: at 0.1 µM
T1 sequence (P24864 whole entry, looked up): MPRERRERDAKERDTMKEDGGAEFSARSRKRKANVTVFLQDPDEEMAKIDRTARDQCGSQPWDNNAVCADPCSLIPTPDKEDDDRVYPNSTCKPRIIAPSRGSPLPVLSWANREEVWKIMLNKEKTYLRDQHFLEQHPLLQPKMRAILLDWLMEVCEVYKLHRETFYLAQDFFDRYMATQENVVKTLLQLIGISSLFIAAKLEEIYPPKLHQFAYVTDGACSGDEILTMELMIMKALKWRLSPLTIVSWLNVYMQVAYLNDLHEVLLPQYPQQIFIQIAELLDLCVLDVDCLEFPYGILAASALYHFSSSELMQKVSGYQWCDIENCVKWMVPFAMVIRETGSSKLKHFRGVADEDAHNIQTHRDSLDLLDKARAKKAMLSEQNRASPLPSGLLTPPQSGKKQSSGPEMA
T1 sequence (Q00526 whole entry, looked up): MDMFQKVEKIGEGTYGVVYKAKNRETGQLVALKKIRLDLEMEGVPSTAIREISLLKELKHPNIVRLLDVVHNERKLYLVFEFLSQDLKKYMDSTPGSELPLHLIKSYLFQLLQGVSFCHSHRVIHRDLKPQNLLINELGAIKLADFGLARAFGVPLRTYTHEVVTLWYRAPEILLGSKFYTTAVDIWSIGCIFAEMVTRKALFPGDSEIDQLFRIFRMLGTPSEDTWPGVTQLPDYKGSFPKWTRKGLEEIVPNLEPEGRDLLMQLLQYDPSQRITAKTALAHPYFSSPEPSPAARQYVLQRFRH

[11] = target: T1, CDK3/Cyclin E (Homo sapiens); details: at 1 µM
[12] = target: Cyclin-dependent kinase 4 (Homo sapiens) (UniProt P11802); details: at 0.1 µM
Chain of Cyclin-dependent kinase 4 (Homo sapiens) (P11802 whole entry): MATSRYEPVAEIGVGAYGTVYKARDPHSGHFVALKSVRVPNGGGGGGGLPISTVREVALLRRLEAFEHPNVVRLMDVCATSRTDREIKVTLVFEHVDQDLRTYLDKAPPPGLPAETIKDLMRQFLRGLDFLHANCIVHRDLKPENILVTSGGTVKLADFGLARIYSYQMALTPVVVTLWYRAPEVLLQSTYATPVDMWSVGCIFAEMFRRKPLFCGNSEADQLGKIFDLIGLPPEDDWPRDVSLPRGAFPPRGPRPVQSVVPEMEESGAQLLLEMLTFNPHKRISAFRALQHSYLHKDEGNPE

[13] = target: Cyclin-dependent kinase 4 (Homo sapiens) (UniProt P11802); details: at 1 µM
[14] = target: Cyclin-dependent kinase 5 (Homo sapiens) (UniProt Q00535); details: at 0.1 µM
Chain of Cyclin-dependent kinase 5 (Homo sapiens) (Q00535 whole entry, looked up): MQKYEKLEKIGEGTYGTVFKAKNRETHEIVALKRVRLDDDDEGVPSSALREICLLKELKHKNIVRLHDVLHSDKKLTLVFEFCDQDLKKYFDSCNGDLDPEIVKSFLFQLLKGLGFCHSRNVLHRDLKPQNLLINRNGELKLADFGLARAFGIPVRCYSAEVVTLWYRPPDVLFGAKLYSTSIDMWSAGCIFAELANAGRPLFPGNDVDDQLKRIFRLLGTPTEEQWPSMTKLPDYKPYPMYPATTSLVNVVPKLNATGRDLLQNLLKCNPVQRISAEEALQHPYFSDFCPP

[15] = target: Cyclin-dependent kinase 5 (Homo sapiens) (UniProt Q00535); details: at 1 µM
[16] = target: Cyclin-dependent kinase 6 (Homo sapiens) (UniProt Q00534); details: at 0.1 µM
Chain of Cyclin-dependent kinase 6 (Homo sapiens) (Q00534 whole entry): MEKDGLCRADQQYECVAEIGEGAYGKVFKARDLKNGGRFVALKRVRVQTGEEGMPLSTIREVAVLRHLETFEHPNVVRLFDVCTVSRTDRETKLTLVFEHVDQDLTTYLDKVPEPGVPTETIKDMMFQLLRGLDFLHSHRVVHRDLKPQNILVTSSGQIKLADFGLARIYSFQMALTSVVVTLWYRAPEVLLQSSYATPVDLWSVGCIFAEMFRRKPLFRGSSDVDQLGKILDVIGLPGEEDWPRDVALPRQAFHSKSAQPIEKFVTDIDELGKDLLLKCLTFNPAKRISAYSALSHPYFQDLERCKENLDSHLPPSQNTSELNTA

[17] = target: Cyclin-dependent kinase 6 (Homo sapiens) (UniProt Q00534); details: at 1 µM
[18] = target: Dual specificity protein kinase CLK2 (Homo sapiens) (UniProt P49760); details: at 0.1 µM
Chain of Dual specificity protein kinase CLK2 (Homo sapiens) (P49760 whole entry, looked up): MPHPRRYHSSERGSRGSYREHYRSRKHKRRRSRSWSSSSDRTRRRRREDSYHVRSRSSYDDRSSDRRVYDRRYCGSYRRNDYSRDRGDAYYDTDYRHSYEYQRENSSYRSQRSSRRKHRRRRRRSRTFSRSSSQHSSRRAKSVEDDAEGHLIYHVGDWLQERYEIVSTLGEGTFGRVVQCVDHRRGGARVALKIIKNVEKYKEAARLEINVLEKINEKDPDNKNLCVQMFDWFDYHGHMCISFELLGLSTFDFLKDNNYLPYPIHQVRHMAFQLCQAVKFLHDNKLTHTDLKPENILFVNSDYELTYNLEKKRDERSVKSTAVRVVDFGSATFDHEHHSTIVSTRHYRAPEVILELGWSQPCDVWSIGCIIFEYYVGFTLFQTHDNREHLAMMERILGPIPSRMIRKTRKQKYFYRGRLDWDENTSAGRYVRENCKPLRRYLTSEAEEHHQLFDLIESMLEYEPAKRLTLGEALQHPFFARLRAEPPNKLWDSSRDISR

[19] = target: Dual specificity protein kinase CLK2 (Homo sapiens) (UniProt P49760); details: at 1 µM
[20] = target: Dual specificity protein kinase CLK3 (Homo sapiens) (UniProt P49761); details: at 0.1 µM
Chain of Dual specificity protein kinase CLK3 (Homo sapiens) (P49761 whole entry, looked up): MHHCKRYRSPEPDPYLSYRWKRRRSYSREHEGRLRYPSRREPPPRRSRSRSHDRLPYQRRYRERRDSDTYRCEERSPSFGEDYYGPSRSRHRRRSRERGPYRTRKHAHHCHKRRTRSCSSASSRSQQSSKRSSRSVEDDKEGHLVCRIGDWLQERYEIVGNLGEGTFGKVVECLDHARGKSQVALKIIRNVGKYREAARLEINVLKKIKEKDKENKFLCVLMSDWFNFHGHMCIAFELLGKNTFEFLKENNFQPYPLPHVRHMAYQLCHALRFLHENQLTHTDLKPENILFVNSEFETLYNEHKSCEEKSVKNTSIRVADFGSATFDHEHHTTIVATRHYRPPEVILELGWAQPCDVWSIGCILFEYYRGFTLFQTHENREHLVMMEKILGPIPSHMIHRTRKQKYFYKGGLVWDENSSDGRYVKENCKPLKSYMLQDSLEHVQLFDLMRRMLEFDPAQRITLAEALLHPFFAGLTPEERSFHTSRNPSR

Chain of Casein kinase I isoform gamma-3 (Homo sapiens) (Q9Y6M4 whole entry, looked up, canonical isoform): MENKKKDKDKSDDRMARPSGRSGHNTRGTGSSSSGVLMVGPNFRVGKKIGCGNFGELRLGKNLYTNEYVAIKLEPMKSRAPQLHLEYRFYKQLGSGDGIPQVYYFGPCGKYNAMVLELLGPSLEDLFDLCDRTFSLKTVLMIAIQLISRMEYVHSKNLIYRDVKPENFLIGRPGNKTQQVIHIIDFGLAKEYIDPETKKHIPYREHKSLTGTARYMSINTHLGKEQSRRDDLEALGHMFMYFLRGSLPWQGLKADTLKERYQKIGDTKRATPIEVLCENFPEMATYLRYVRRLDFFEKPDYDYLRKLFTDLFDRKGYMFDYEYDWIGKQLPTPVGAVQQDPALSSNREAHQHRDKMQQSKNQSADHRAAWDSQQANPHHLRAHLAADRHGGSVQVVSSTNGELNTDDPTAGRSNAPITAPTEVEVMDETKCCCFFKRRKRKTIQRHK
Chain of Casein kinase I isoform gamma-2 (Homo sapiens) (P78368 whole entry, looked up, canonical isoform): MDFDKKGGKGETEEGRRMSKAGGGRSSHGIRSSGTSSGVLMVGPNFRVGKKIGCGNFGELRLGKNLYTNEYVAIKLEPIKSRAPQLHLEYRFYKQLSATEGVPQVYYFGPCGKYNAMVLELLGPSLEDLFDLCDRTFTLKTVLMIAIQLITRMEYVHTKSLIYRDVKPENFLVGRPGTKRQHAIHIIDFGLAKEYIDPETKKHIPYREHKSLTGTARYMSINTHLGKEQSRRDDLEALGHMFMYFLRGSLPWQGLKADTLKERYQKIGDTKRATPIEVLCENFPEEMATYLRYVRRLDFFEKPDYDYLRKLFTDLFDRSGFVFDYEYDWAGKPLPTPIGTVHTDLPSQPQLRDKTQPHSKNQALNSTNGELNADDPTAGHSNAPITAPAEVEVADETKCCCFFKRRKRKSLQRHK

SMILES | inhibition [1] [%] | inhibition [2] [%] | inhibition [3] [%] | inhibition [4] [%] | inhibition [5] [%] | inhibition [6] [%] | inhibition [7] [%] | inhibition [8] [%] | inhibition [9] [%] | inhibition [10] [%] | inhibition [11] [%] | inhibition [12] [%] | inhibition [13] [%] | inhibition [14] [%] | inhibition [15] [%] | inhibition [16] [%] | inhibition [17] [%] | inhibition [18] [%] | inhibition [19] [%] | inhibition [20] [%]
COc1cc2ncnc(Nc3ccc4c(cnn4Cc4ccccc4)c3)c2cc1OC | 2.98 | 0.8 | 1.75 | 2.61 | 6.2 | 4.41 | 2.68 | 6.35 | 7.13 | -0.7 | -1.25 | 1.5 | 5.06 | 4.4 | 6.81 | -3.86 | -2.1 | -0.74 | 0.84 | 1.15
Cc1cc(O)cc(C)c1/C=C/c1cncc(C(=O)N(C)C)c1 | 3.24 | 0.86 | -0.84 | 1.02 | 5.98 | 2.51 | 0.67 | 1.36 | 4.91 | 1.4 | 0.31 | 2.02 | 5.17 | 1.19 | 4.55 | -1.04 | 3.9 | 2.35 | 2.69 | -0.01
CCn1c(-c2nonc2N)nc2c(C#CC(C)(C)O)nc(OCCNC)cc21 | 6.19 | 2.99 | 1.61 | 3.65 | 2.4 | 3.96 | 3.53 | 2.75 | 5.28 | -3.05 | -2.48 | 5.94 | 6.73 | 1.64 | 1.77 | -0.39 | -2.07 | 1.52 | 3.81 | -0.84
Cc1ccc2c(-c3ccnc(Nc4ccc5c(c4)OCCO5)n3)c(-c3ccc(C(F)(F)F)cc3)nn2n1 | 1.66 | 1.42 | 1.29 | 1.21 | 2.01 | -0.16 | 2.09 | 0.31 | 1.68 | -0.58 | -3.94 | 0.65 | 1.74 | 0.21 | 1.41 | -0.74 | -1.75 | 1.25 | -0.4 | 1.41
CCS(=O)(=O)c1ccc(OC)c(Nc2nccc(N(C)c3ccc4c(C)n[nH]c4c3)n2)c1 | 4.44 | 3.36 | 3.45 | 0.39 | 1.28 | 1.59 | 3.06 | 2.45 | 3.56 | 0.61 | -2.55 | 3.02 | 4.42 | 0.13 | 0.33 | -0.16 | -1.74 | 0.8 | 0.04 | 1.1
N#Cc1cccc(Nc2nccc(-c3cnn4ncccc34)n2)c1 | 41.4 | 8.75 | 43 | 83.8 | 89.2 | 89.8 | 121 | 82.3 | 87.2 | 76.7 | 99.9 | 71 | 83.7 | 80.3 | 87 | 61.9 | 84 | 98.9 | 96.9 | 56.7
CC(C)c1ccc2c(c1)NC(=O)/C2=N/Nc1ccc(S(N)(=O)=O)cc1 | 0.09 | 1.05 | 0.02 | 2.52 | 6.84 | 5.99 | 28.9 | 3.16 | 18.9 | 1.54 | 6.26 | 0.37 | 7.65 | 1.59 | 5.95 | 3.38 | 28.6 | -0.26 | -1.61 | -0.29
CS(=O)(=O)CCNCc1nc(-c2ccc3ncnc(Nc4ccc(OCc5cccc(C(F)(F)F)c5)cc4)c3c2)cs1 | 1.13 | 0.51 | -0.03 | 2.33 | 2.13 | 1.96 | -0.45 | 1.42 | 0.41 | -1.59 | -0.52 | 4.15 | 3.83 | 0.46 | -0.01 | -2.37 | 3.31 | -2.75 | 1.02 | 0.04
CN(C)c1cc2c(Nc3ccc4c(cnn4Cc4ccccc4)c3)ncnc2cn1 | 2.69 | 1.93 | 2.19 | 0.49 | 1.95 | 1.76 | 4.21 | 2.18 | 3.51 | 0.35 | -0.2 | 2.4 | 4.36 | 0.57 | 1.24 | -3.6 | -0.22 | 0.87 | -0.06 | 0.92
Cc1cc(Cl)cc2c1NC(=O)C2=NNc1ccc(S(N)(=O)=O)cc1 | 1.54 | -0.43 | 0.95 | 1.08 | 1.91 | 1.27 | 2.22 | 1.42 | 4.71 | 3.25 | -0.36 | 0.78 | 3.56 | 0.57 | 2.28 | 2.2 | 3.46 | 0.86 | 2.34 | 0.9
CS(=O)(=O)Nc1cccc(-c2ccc3c(NC(=O)C4CC4)n[nH]c3c2)c1 | 0.91 | 0.37 | 1.22 | 1.04 | 3.4 | 1.58 | 6.73 | 1.31 | 4.6 | 2.08 | 3.8 | 0.3 | 2.88 | 0.92 | 2.86 | -5.62 | 6.33 | 2.8 | 3.81 | -0.87
OCc1ccc(-c2nc(-c3ccccn3)c(-c3ccc4c(c3)OCO4)[nH]2)cc1 | 4.06 | 3.67 | 4.78 | 0.21 | 1.4 | 1.49 | -2.92 | 3.56 | 4.52 | 1.69 | 1.76 | 2.89 | 3.75 | 0.69 | 1.21 | -1 | 2.55 | 1.74 | 4.27 | 1.94
NS(=O)(=O)c1cccc(Nc2cc(-c3ccc(F)cc3)n[nH]2)c1 | 4.87 | 1.83 | 4.57 | 0.79 | 9.28 | 2.32 | 11.1 | 7.11 | 28.4 | 10.6 | 36.7 | 1.88 | 10 | 5.52 | 31.4 | 10.5 | 52.5 | 1.65 | 1 | 1.43
Nc1ccc(C#Cc2cncnc2Nc2ccc(OCc3cccc(F)c3)c(Cl)c2)cc1 | 2.65 | 2.45 | 2.75 | 1.11 | 1.87 | 1.4 | 1.57 | 2.14 | 3.31 | -0.93 | -1.01 | 1.19 | 3.75 | 0.23 | 1.65 | -2.6 | 0.37 | 0.14 | -1.31 | 0.75
FC(F)(F)c1ccc(-c2nn3ncccc3c2-c2ccnc(Nc3ccc4c(c3)OCCO4)n2)cc1 | 0.81 | 0.18 | 1.72 | 5.01 | 4.37 | 1.49 | -1.87 | 5.4 | 5.36 | 7.17 | 4.1 | 5.36 | 5.52 | 5.49 | 3.8 | 3.25 | 3.58 | 2.1 | 2.93 | 5.98
Nc1nccc(C#Cc2cncnc2Nc2ccc(OCc3cccc(F)c3)c(Cl)c2)n1 | 3.89 | 3.42 | 3.02 | 0.61 | 2.58 | 1.73 | 1.37 | 3.74 | 5.25 | 1.09 | 0.78 | 3.03 | 4.61 | 1.09 | 1.9 | 3.61 | 2.5 | 2.79 | 14.2 | 1.85
NS(=O)(=O)c1cccc(-c2cc3ccncc3cc2OCc2ccccc2)c1 | 4.41 | 4.33 | 2.71 | 2.03 | 2.22 | 1.1 | 3.16 | 5.88 | 6.78 | 3.65 | 0.51 | 3.55 | 6.33 | 1.96 | 3.2 | -1.23 | 10.9 | 1.16 | 1.27 | 1.46
Cc1ccc(O)cc1Nc1ccnc2ccc(S(C)(=O)=O)cc12 | 6.1 | 3.71 | 9.28 | 1.72 | -1.86 | 2.82 | 4.49 | 4.22 | 4.92 | 2.71 | -3.13 | 3.24 | 4.37 | 0.36 | 2.61 | -4.64 | 3.72 | 2.47 | 7.17 | 1.75
CN(c1ccc(NC(=O)Nc2ccc(OC(F)(F)F)cc2)cc1)c1ccnc(Nc2cccc(S(N)(=O)=O)c2)n1 | 2.66 | 1.74 | 2.37 | -0.1 | 5.09 | 0.55 | 14.4 | 1.2 | 7.47 | -0.62 | 3.98 | 0.85 | 6.76 | 0.45 | 5.8 | 2.09 | 27.4 | 1.61 | -2.84 | 0.59
NS(=O)(=O)c1ccc(Nc2cc(-c3cccc(O)c3)n[nH]2)cc1 | 5.96 | 7.49 | 2.14 | 2.03 | 12.9 | 16.7 | 78.1 | 16.5 | 56 | 5.95 | 28.8 | 3.25 | 9.51 | 5.69 | 31.5 | 2.31 | 21.3 | 3.77 | 2.54 | 1.95
O=S(=O)(CCOCc1ccc(-c2ccc3ncnc(Nc4ccc(OCc5cccc(F)c5)c(Cl)c4)c3c2)o1)c1ccccc1 | 1.75 | 0.25 | 0.46 | 3.78 | 4.97 | 2.29 | 2.76 | 4.07 | 6.29 | -0.59 | -2.84 | 0.35 | 4.69 | 4.26 | 5.68 | 0.17 | 3.76 | -0.59 | 1.39 | 0.11
COC(=O)c1ccc2c(c1)C(=Cc1cc(Br)c(O)c(Br)c1)C(=O)N2 | 6.12 | 3.75 | 5.04 | 1.54 | 2.24 | 8.07 | 7.32 | 2.47 | 4.31 | -5.06 | -1.48 | 3.47 | 4.69 | 1.03 | 2.5 | -4.09 | -4.12 | 8.63 | 50.1 | 0.44
COc1cc2ncnc(Nc3ccc(C)c(O)c3)c2cc1OC | 4.75 | 1.97 | 4.02 | 0.59 | 4.09 | 1.34 | 1.09 | 4.69 | 6.24 | 4.08 | -1.71 | 4.46 | 6.21 | 0.92 | 2.99 | -0.81 | 4.49 | 1.85 | 0.29 | 1.39
NS(=O)(=O)c1ccc(-c2cc3ccncc3cc2OCc2ccccc2)cc1 | 3.43 | 1.53 | 4.76 | -0.03 | 0.11 | 1.51 | 2.11 | 1.41 | 1.57 | 4.12 | -0.11 | 2.12 | 0.84 | -0.11 | -1.18 | 3.37 | 2.89 | 0.98 | 2.04 | 1.44
Nc1nccc(-c2c(-c3ccc(F)cc3)ncn2CCCN2CCOCC2)n1 | 4.12 | 3.31 | 6.54 | 0.36 | 2.84 | 1.82 | -4.06 | 2.73 | 2.71 | 4.59 | -2.47 | 3.06 | 2.9 | 0.16 | 0.47 | -2.14 | 0.98 | 0.47 | 0.74 | 1.31
COc1cccc(-n2ncc3c(N/N=C/c4ccc(C)cc4)ncnc32)c1 | 12 | 6.01 | 8.48 | 4.4 | 8.17 | 5.82 | 11 | 2.46 | 7.81 | -3.32 | -1.25 | 3.51 | 7.43 | 2.17 | 6.59 | -2.39 | -0.54 | -0.41 | 6.42 | 1.22
